Consider 38 compounds from PubChem BioAssay (NCATS).

Inconclusive results are not listed. A number with no mark means an inactive call. Calls of active or inactive are those of the source. Calls follow the shape of the full dose curve; tested in HEK293 reporter line.
% is scaled to controls: 0 for no effect and ±100 for the full control effect; potency is read from the fitted curve at half-maximal effect.

This assay in a line: qHTS for Inhibitors of the Functional Ribonucleoprotein Complex (vRNP) of Lymphocytic Choriomeningitis Arenaviruses (LCMV): Viability assay - alamar blue signal for LCMV Primary Screen (AID 1347085). Also: nearly all actives have a fitted effect of over 80% in size. As to conditions: alamar blue viability counter-screen, LCMV vRNP screen cells; series mostly up to 57.5 µM; activity change, negative = lower viability: at the top concentration.
Take `Cc1ccc(C(=O)C(=O)O)cc1C`: the “activity change, negative = lower viability” value is 1.78%.

As to `COC(=O)c1cc(Cl)ccc1OC`, the “activity change, negative = lower viability” value was -7.87%.

On to `CCCCC(O)/C=C(C)/C=C/C=C/C(=O)N1CCCC1=O` (stereo not drawn), for which the “activity change, negative = lower viability” value was 20.2%.

For the compound `Nc1ccc(S(=O)(=O)Nc2ccc(Cl)nn2)cc1`, the “activity change, negative = lower viability” value was 2.31%.

As to `NC(=O)N1c2ccccc2C=Cc2ccccc21`, the Potency entry was “inactive”.

As for `NC(=O)c1ncn([C@@H]2O[C@H](CO)[C@@H](O)[C@H]2O)c1O`, the Potency result is “inactive”.

Take `O=C(Cn1ccnc1[N+](=O)[O-])NCc1ccccc1`: the “activity change, negative = lower viability” value was 0.463%.

As for `Cc1cc(=O)oc2cc(O[C@@H]3SC[C@@H](O)[C@H](O)[C@H]3O)ccc12`, the “activity change, negative = lower viability” value was 2.81%.

On to `CCOC(=O)[C@H](CCc1ccccc1)N[C@@H](C)C(=O)N1CCC[C@H]1C(=O)O`, for which the “activity change, negative = lower viability” value was -0.326%.

With `CC(C)CCCC(C)NCCC(C)C` (stereo not drawn), the “activity change, negative = lower viability” value is 12.1%.

In the case of `CCn1ccc(NS(=O)(=O)c2ccc(N)cc2)nc1=O`, the “activity change, negative = lower viability” value was -9.51%.

As to `CNCc1ccccc1`, the “activity change, negative = lower viability” value is 6.2%.

Regarding `CCOC(=O)c1ccc(OCCN2C[C@H](O)[C@@H](O)[C@H](O)[C@H]2CO)cc1`, the “activity change, negative = lower viability” value is 3.42%.

As for `Nc1c(I)cc(I)c(C(=O)N(CCC(=O)O)c2ccccc2)c1I`, the “activity change, negative = lower viability” value was -28.5%.

As to `NC(N)=NC(=O)Cc1c(Cl)cccc1Cl`, the Potency result is “inactive”.

In the case of `O=C1CC[C@H](C(=O)N2CCCCC2)N1`, the “activity change, negative = lower viability” value is 6.04%.

Consider `CC(=O)Nc1c(I)cc(I)c(C(=O)O)c1I`, for which the “activity change, negative = lower viability” value is -0.989%.

As for `CS(=O)(=O)c1ccc([C@@H](O)[C@@H](CF)NC(=O)C(Cl)Cl)cc1`, the “activity change, negative = lower viability” value was 5.32%.

Consider `CC(C(=O)O)c1cccc(Oc2ccccc2)c1` (stereo not drawn), for which the “activity change, negative = lower viability” value was 1.25%.

In the case of `O=C(O)Cn1cnnn1`, the “activity change, negative = lower viability” value was -1.19%.

Consider `NC1CCN(c2cccc(Cl)n2)CC1`, for which the Potency result was “inactive”.

Consider `Nc1ccc(C(=O)Oc2ccccc2)c(O)c1`, for which the “activity change, negative = lower viability” value was 2.52%.

As to `NS(=O)(=O)c1cc(-c2nn[nH]n2)c(NCc2cccs2)cc1Cl`, the “activity change, negative = lower viability” value is 0.341%.

Turning to `Cc1cc(O)cc2c1O[C@](C)(CCC[C@H](C)CCC[C@H](C)CCCC(C)C)CC2`, the “activity change, negative = lower viability” value is 11.7%.

`COc1cccc2c1C(=O)c1c(O)c3c(c(O)c1C2=O)C[C@@](O)(C(C)=O)C[C@H]3O[C@H]1C[C@H](N)[C@H](O)[C@H](C)O1`: the Potency is 0.153 µM (active).

As to `Cc1oc(=O)oc1CN1CCN(c2cc3c(cc2F)c(=O)c(C(=O)O)c2n3C(C)S2)CC1` (stereo not drawn), the Potency result is “inactive”.

For `CCCCCCCCCCCCCCCCO`, the Potency entry was “inactive”.

For `CN1C(C(=O)Nc2ccccn2)=C(O)c2sccc2S1(=O)=O`, the Potency result is “inactive”.

Consider `CC(C)(C)NCC(O)COc1ccccc1OCC1CCCO1` (stereo not drawn), for which the “activity change, negative = lower viability” value is 9.6%.

Regarding `COC(=O)/C=C(/C)N`, the “activity change, negative = lower viability” value is 9.59%.

`Nc1nc(N)nc(-c2cc(Cl)ccc2Cl)n1`: the Potency entry was “inactive”.

With `CC1(C)O[C@@H]2C[C@H]3[C@@H]4CCC5=CC(=O)C=C[C@]5(C)[C@@]4(F)[C@@H](O)C[C@]3(C)[C@]2(C(=O)CO)O1`, the “activity change, negative = lower viability” value is 18%.

`O=C1C(O)=C(O)C(=O)C(O)=C1O`: the “activity change, negative = lower viability” value is -82.6%.

Turning to `NC(CS)C(=O)O` (stereo not drawn), the “activity change, negative = lower viability” value is 10.1%.

`CCOC(=O)C1=C[C@@H](OC(CC)CC)[C@H](NC(C)=O)[C@@H](N)C1`: the “activity change, negative = lower viability” value was 0.553%.

Take `Cc1cccc(C(=O)O)c1O`: the “activity change, negative = lower viability” value is 2.54%.

`CC(C)(C)NCC(O)c1cc(O)cc(O)c1` (stereo not drawn): the Potency entry is “inactive”.

Turning to `Cc1cccc(C)c1NC(=O)CN1CCCCCC1`, the “activity change, negative = lower viability” value is 11.6%.
